Drawing on PubChem BioAssay (Tox21), this text covers Potency and PLD induction for 39 compounds.

Records with an inconclusive call do not appear. Entries that show only a call come without a potency. A number with no mark means an inactive call. Calls of active or inactive are those of the source. Calls come from the whole dose curve; as a rule, active = well fitted activation curve with a large enough effect; inconclusive = small, poorly fitted or top-dose-only effect; inactive = flat fitted curve, though single readings scatter. Positions of bridges follow the written chain, without caps; N, C: chain ends. Non-standard residues stand in square brackets, D forms with d. Residues, ends and D or L forms follow the SMILES beside them. *: point of attachment. Dab(CH2SO3H) = N[C@@H](CCNCS(=O)(=O)O)C(=O)O; X3 = CC[C@@H](C)CCCCC(=O)*; Dab = NCC[C@H](N)C(=O)O

The assay in a line: qHTS assay to identify small molecule phospholipidosis (PLD) inducers (AID 1259344). The settings on record: HepG2 phospholipidosis, LipidTOX Red imaging, 24 h; series mostly up to 38.3 µM. In outline: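 Image-based: LipidTOX Red pit count/intensity per well and per cell; HepG2, 24 h compound at 37 C, PFA fixation, Hoechst counterstain.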
(In general: Quantitative high-throughput screening tests each substance at several concentrations.)
Regarding `CCCCCCOC(=O)c1cccnc1`, the Potency entry is “inactive”.

For the compound `CC(=O)Nc1ccc(OC(C)=O)cc1`, the Potency result is “inactive”.

On to `CN1[C@@H](CC(=O)c2ccccc2)CCC[C@H]1C[C@H](O)c1ccccc1`, for which the Potency result was “inactive”.

For the compound `CC(C)COC(=O)OCN1C(=O)CN(CCN2CC(=O)N(COC(=O)OCC(C)C)C(=O)C2)CC1=O`, the Potency result was “inactive”.

For `CN1C(C(=O)Nc2ccccn2)C(=O)c2sc(Cl)cc2S1(=O)=O` (centres undefined), the Potency result was “inactive”.

On to `Cc1ccc(C(C)(C)c2ccc(C)cc2)cc1`, for which the Potency entry is “inactive”.

For `CCOC(=O)COc1ccc2c(=O)cc(-c3ccccc3)oc2c1`, the Potency entry was “inactive”.

On to `CNC(=O)OCc1cccc(COC(=O)NC)n1`, for which the Potency result is “inactive”.

Consider `O=C(O)[C@@H]1C[C@H](CP(=O)(O)O)CCN1`, for which the Potency entry is “inactive”.

As for `CC(C)Cc1ccc([C@H](C)C(=O)O)cc1`, the Potency result was “inactive”.

`O=C1C2CC3CC1CC(O)(C3)C2`: the Potency result is “inactive”.

Consider `CCCn1c(=O)[nH]c(=O)c2[nH]cnc21`, for which the Potency entry was “inactive”.

With `CCN(CC)C(=O)[C@]1(c2ccccc2)C[C@@H]1CN`, the Potency entry was “inactive”.

For `NC(=O)c1cc[n+](CC2=C(C(=O)O)N3C(=O)[C@@H](NC(=O)C(c4ccccc4)S(=O)(=O)[O-])[C@H]3SC2)cc1` (some centres undefined), the Potency result is “inactive”.

For `CCC(O)c1ccccc1` (centres undefined), the Potency result was “inactive”.

Consider `CC(C)[N+]1(C)[C@@H]2CC[C@H]1CC(OC(=O)C(CO)c1ccccc1)C2` (some centres undefined), for which the Potency entry is “inactive”.

As to `NC(N)=NCC1COC2(CCCCC2)O1` (centres undefined), the Potency result is “inactive”.

On to `NC(N)=NCc1cccc(I)c1`, for which the Potency result was “inactive”.

Consider `Cc1cn([C@H]2C[C@H](O)[C@@H](CO)O2)c(=O)[nH]c1=O`, for which the Potency result was “inactive”.

In the case of `CO/N=C(\C(=O)N[C@@H]1C(=O)N2C(C(=O)O)=C(CSc3nc(C)c(CC(=O)O)s3)CS[C@H]12)c1csc(N)n1`, the Potency entry was “inactive”.

With `O=C(O)/C=C/C(O)c1ccc(Cl)cc1` (centres undefined), the Potency result is “inactive”.

On to `CC[C@@H](C)CCCCC(=O)N[C@@H](CCNCS(=O)(=O)O)C(=O)N[C@H](C(=O)N[C@@H](CCNCS(=O)(=O)O)C(=O)N[C@H]1CCNC(=O)[C@H]([C@@H](C)O)NC(=O)[C@H](CCNCS(=O)(=O)O)NC(=O)[C@H](CCNCS(=O)(=O)O)NC(=O)[C@H](CC(C)C)NC(=O)[C@@H](CC(C)C)NC(=O)[C@H](CCNCS(=O)(=O)O)NC1=O)[C@@H](C)O` (X3-[Dab(CH2SO3H)]T[Dab(CH2SO3H)][Dab][Dab(CH2SO3H)][dL]L[Dab(CH2SO3H)][Dab(CH2SO3H)]T; lactam 4-C), for which the Potency entry was “inactive”.

Take `CC(=O)OCC1=C(C(=O)O)N2C(=O)[C@@H](NC(=O)Cc3ccccc3)[C@H]2SC1`: the Potency result is “inactive”.

Take `COc1cc2c(c(OC)c1OC)-c1c(cc3c(c1OC)OCO3)C[C@@H](C)[C@](C)(O)C2`: the Potency result was “inactive”.

With `O=C(O)CC(O)(CC(=O)O)C(=O)O`, the PLD induction was -0.895% [at 1.53 µM].

`CC(C)OC(=O)Nc1ccc2nc(-c3cscn3)[nH]c2c1`: the Potency entry was “inactive”.

In the case of `COC1[C@@H](O[C@@H]2O[C@H](C)[C@@H](O[C@H]3C[C@@](C)(O)[C@H](OC(=O)CC(C)C)[C@H](C)O3)[C@H](N(C)C)[C@H]2O)[C@@H](CC=O)C[C@@H](C)[C@@H](O)/C=C/C=C/C[C@@H](C)OC(=O)C[C@H]1OC(C)=O` (some centres undefined), the Potency entry was “inactive”.

As to `CCN1CCCC1CNC(=O)c1cc(S(=O)(=O)CC)ccc1OC` (centres undefined), the Potency result was “inactive”.

`CCOC(=O)[C@H](CCc1ccccc1)N[C@@H](C)C(=O)N1[C@H](C(=O)O)C[C@H]2CCCC[C@@H]21`: the Potency result is “inactive”.

Consider `CC1(C)C[C@@H]1C(=O)N/C(=C\CCCCSC[C@H](N)C(=O)O)C(=O)O`, for which the Potency result was “inactive”.

`Cc1c(N)nc([C@H](CC(N)=O)NC[C@H](N)C(N)=O)nc1C(=O)N[C@H](C(=O)N[C@H](C)[C@@H](O)[C@H](C)C(=O)N[C@H](C(=O)NCCc1nc(-c2nc(C(=O)NCCCCN=C(N)N)cs2)cs1)[C@@H](C)O)[C@@H](O[C@@H]1O[C@@H](CO)[C@@H](O)[C@H](O)[C@@H]1O[C@H]1O[C@H](CO)[C@@H](O)[C@H](OC(N)=O)[C@@H]1O)c1cnc[nH]1`: the Potency result is “inactive”.

Consider `FC(F)(F)C(F)(F)C(F)(F)C(F)(F)C(F)(F)F`, for which the Potency result is “inactive”.

Regarding `C=CC1=C(C(=O)O)N2C(=O)[C@@H](NC(=O)/C(=N\O)c3csc(N)n3)[C@H]2SC1` (stereo in doubt), the Potency result is “inactive”.

On to `CC(C)c1ncc([N+](=O)[O-])n1C`, for which the Potency entry is “inactive”.

With `CCOC(=O)Cc1ccc(-c2ccccc2)cc1`, the Potency entry is “inactive”.

For the compound `C[C@H](Cc1ccc(O)c(O)c1)[C@@H](C)Cc1ccc(O)c(O)c1`, the Potency entry was “inactive”.

As to `CC1(C)S[C@@H]2[C@H](N3C(=O)C(c4ccccc4)NC3(C)C)C(=O)N2[C@H]1C(=O)O` (some centres undefined), the Potency result is “inactive”.

Consider `O=C1c2ccccc2CN2C(=O)c3ccccc3CN12`, for which the Potency entry is “inactive”.

For the compound `CN1C(=O)C[C@@H](C(=O)N[C@@H](Cc2cnc[nH]2)C(=O)N2CCC[C@H]2C(N)=O)NC1=O`, the Potency entry is “inactive”.
